Measured values from PubChem BioAssay AID720504 (National Center for Advancing Translational Sciences (NCATS), 2013).
Among all 360,000 compounds or so, about 10,000 (2.8%) were called active. Not shown: some 4% with an inconclusive outcome. This is one part of a sample in which actives are shown more often than they occur. A number with no mark means an inactive call. The call rests on the fitted dose curve; in most records, active means well fitted inhibition curve with a large enough effect; inconclusive means small, poorly fitted or top-dose-only effect; inactive means flat fitted curve, though single readings scatter.

Target: Serine/threonine-protein kinase PLK1 (Homo sapiens) (UniProt P53350)
Test: qHTS for Inhibitors of PLK1-PDB (polo-like kinase 1 - polo-box domain): Primary Screen; further: nearly all actives have a fitted effect of over 65% in size; on max response, negative = inhibition: series mostly up to about 57 µM
Conditions: Plk1 PBD binding of FITC phosphopeptide, fluorescence polarization
Source text: The polo-like kinase 1 (Plk1) is a member of a conserved subfamily of serine / threonine protein kinases that plays a pivotal roles in cell proliferation. It has a C-terminal non-catalytic region called the polo-box domain (PBD) that plays a crucial role in the subcellular localization of the Plk1. […] Furthermore, depletion of the overexpressed Plk1 by RNAi efficiently induces apoptotic cell death in cancer and reduces tumor growth in mouse xenograft models. Thus, targeting Plk1 is an appealing strategy for anti-cancer therapy. Therefore, this project aimed to screen the Molecular Libraries Small Molecule Repository (MLSMR) using a novel approach to find inhibitors that target the Plk1 PBD instead of the conventional N-terminal catalytic domain. This project employed a fluorescence polarization (FP) assay using a FITC-conjugated phospho-9-mer (p-9-mer) peptide and purified human Plk1 PBD protein. The identified small molecule inhibitors of Plk1 PBD can then further be developed into useful tools for biomedical and clinical research that complements or replaces current relevant disease therapy. NIH Chemical Genomics Center [NCGC] NIH Molecular Libraries Probe Centers Network [MLPCN] MLPCN Grant: MH100728 Assay Submitter (PI): Kyung Lee, NCI
Four microliter of 25 nM FITC-p-9-mer + 60 nM Plk1 PBD in buffer solution (final concentrations 25 nM and 60 nM respectively) or 4 uL of 25 nM FITC-p-9-mer (final concentration 25 nM) in buffer will be dispensed into a 1,536 Greiner medium-binding black solid plate. Small molecules at final concentrations of 18 nM to 57 uM and positive control phospho-9-mer (sequence: Ac-PPLHSpTAI-NH2) at final concentrations 26 nM to 57 uM and phospho-13-mer (sequence: Ac-[…]pTAI-NH2) at final concentrations of 1 nM to 2.3 uM will be pin-transferred (23 nL) to the plate via a Kalypsys pin-tool robotics equipped with a 1,536-pin array. The reaction plate will be centrifuged for 1 min at 1000 rpm and incubated at room temperature for 10 min. The FITC fluorescence signals will be read using the PerkinElmer ViewLux plate reader at 480 / 20 nm excitation and 540 / 20 nm S and P polarization emission wavelengths. Reagent bottles will be kept submerged into 4 °C recirculating chiller bath and all liquid lines will be covered with aluminum foil to minimize degradation. Library plates will be screened starting from the lowest to the highest concentrations to minimize compound carryover. Vehicle only plates, with DMSO being pin-transferred instead of compound solutions, will be included regularly throughout the screen to record any systematic shifts in assay signal.
On the % scale 0 is the no-effect control and ±100 the full control effect; potency means the concentration at half of the fitted maximal effect.

Serine/threonine-protein kinase PLK1 (Homo sapiens), sequence (P53350 whole entry, looked up, the tested form may be a part): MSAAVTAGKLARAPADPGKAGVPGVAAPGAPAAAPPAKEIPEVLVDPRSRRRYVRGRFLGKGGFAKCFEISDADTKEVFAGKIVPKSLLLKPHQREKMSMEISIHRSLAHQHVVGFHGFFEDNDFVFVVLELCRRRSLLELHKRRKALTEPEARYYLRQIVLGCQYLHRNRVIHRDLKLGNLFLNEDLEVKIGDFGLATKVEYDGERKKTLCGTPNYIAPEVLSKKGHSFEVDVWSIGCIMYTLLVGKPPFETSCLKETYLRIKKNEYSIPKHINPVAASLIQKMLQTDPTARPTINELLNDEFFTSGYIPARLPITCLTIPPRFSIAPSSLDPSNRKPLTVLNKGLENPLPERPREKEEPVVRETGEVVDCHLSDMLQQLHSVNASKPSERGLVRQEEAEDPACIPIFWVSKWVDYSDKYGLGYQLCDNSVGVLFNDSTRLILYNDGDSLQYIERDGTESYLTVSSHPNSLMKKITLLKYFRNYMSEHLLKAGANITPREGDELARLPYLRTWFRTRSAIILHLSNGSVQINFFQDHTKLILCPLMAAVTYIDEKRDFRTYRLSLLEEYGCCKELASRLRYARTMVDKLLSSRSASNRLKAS

Row | Structure (SMILES) | Potency | max response, negative = inhibition [%]
1 | COC(=O)C1=C(c2ccc(Cl)c(C(F)(F)F)c2)C[C@@H]2CC[C@H]1N2C(=O)NC(C)C | – | -9.53
2 | C[N+]12CN3CN(CN(C3)C1)C2 | – | -1.32
3 | CCOC(=O)C1=C(C)OC(N)=C(C(=O)OC)C12C(=O)Nc1ccc(Br)cc12 (stereo not drawn) | – | 0.0447
4 | CCOc1ccc(-c2cc(C)[n+](CCN(CC)CC)c(-c3ccc(OCC)cc3)c2)cc1 | – | -4.15
5 | O=c1c2ccccc2[nH]c(=S)n1-c1cccc(Cl)c1 | – | -18.6
6 | O=c1c2ccccc2nc(-c2ccc(Cl)cc2Cl)n1-c1ccncc1 | – | -3.78
7 | Cc1noc(C)c1CSc1nc2cc(S(=O)(=O)N3CCOCC3)ccc2o1 | 21.2 µM (active) | –
8 | CCC(=O)c1ccc(OCC(=O)N2CCN(CC(=O)Nc3ccc(C)cc3)CC2)cc1 | – | -6.03
9 | O=C1NC(=O)N(Cc2ccco2)C(=O)/C1=C\c1ccc(-c2ccc(F)cc2)o1 | 0.423 µM (active) | –
10 | COc1ccc(-c2nn(CCC#N)cc2C(=O)O)cc1 | – | -2.51
11 | CCc1nc2ccccc2c(=O)n1-c1cccc(OC)c1 | – | -4.27
12 | CCOc1ccc(C2SCC(=O)Nc3c2c(C)nn3C2CCOC(C)(C)C2)cc1 (stereo not drawn) | – | -3.25
13 | COc1ccccc1CN1CCN(C(=O)Cc2ccccc2)CC1 | – | 3.36
14 | CC12CCC3C(CCC4CC(=O)CCC43C)C1CC(=NO)C2=O (stereo not drawn) | – | 6.72
15 | CCN(CC)C(=O)Oc1ccc(NC(=O)N2CCOCC2)cc1 | – | -7.81
16 | COc1ccc(CN2C(=O)NC(=O)/C(=C\c3ccc(OC)c(OC)c3OC)C2=O)cc1 | 7.52 µM (active) | –
17 | Cc1cc(C)c2c(c1)NP(=S)(c1ccccc1)N2 (stereo not drawn) | – | -17.9
18 | COc1ccccc1N=Nc1c(O)[nH]c(=S)[nH]c1=O | – | 13.3
19 | COC(=O)N(c1ccc(OC)cc1)P1(=S)OCCC(C)O1 (stereo not drawn) | 2.67 µM (active) | –
20 | C=CCN1C(=O)NC(=O)/C(=C/c2ccc(OCC(=O)Nc3ccc(C)cc3)cc2)C1=O | 8.44 µM (active) | –
21 | CCn1cc(CN2CCCC(C(=O)c3cccc(C(F)(F)F)c3)C2)cn1 (stereo not drawn) | – | -6.76
22 | CCN(CC)C(=O)Oc1ccc(OC(=O)N(CC)CC)cc1 | 16.8 µM (active) | –

Row | Structure (SMILES) | Potency | max response, negative = inhibition [%]
23 | CCCCCCCCCCCCn1ccc(=N)cc1 | – | -4.33
24 | O=C1NC(=O)N(Cc2ccco2)C(=O)/C1=C\c1cccn1CCOc1ccccc1 | 15 µM (active) | –
25 | COc1ccc(-n2nnnc2C(c2cccc3ccccc23)N2CCC(n3c(=O)[nH]c4ccccc43)CC2)cc1 (stereo not drawn) | – | -4.82
26 | CCOC(=O)CNC(=O)N1Cc2cc(N3CCCCC3)ccc2-n2nncc2C1 | – | -3.84
27 | O=C(O)C1CSC(c2cccnc2)N1 (stereo not drawn) | – | -10
28 | O=c1[nH]c(O)c(C=Nc2cc(F)cc(F)c2)c(=O)[nH]1 | – | -3.46
29 | C[C@H]1CN([C@@H](C)CO)C(=O)CCCn2nncc2CO[C@H]1CN(C)C(=O)Oc1ccccc1 | – | -3.55
30 | CCCC[N+]1(C)C2CC(OC(=O)C(CO)c3ccccc3)CC1C1OC12 (stereo not drawn) | – | -0.372
31 | COc1ccc(N2C(=O)/C(=C/c3ccco3)C(=O)NC2=S)cc1 | 2.67 µM (active) | –
32 | OC1/C(=C/c2ccc(C(F)(F)F)cc2)N2CCC1CC2 (stereo not drawn) | – | 3.89
33 | COC(=O)C1=C(c2ccc(-c3ccccc3)c(F)c2)C[C@@H]2CC[C@H]1N2C(=O)NCc1ccc(F)cc1 | – | -10.9
34 | CCOC(=O)[C@]12Cc3ccccc3[C@H]1N(C1CCCCC1)C(=O)c1cc(OC)ccc12 | 10.6 µM (active) | –
35 | CCOC(=O)C1SC2(C(F)(F)C(F)F)CC1(O)c1c(c(OC)c3occc3c1OC)O2 (stereo not drawn) | – | 0.906
36 | COc1ccc2c(c1)NP(=S)(c1ccccc1)N2 (stereo not drawn) | 3.36 µM (active) | –
37 | O=C(Nc1cccc(OC(=O)N2CCCCC2)c1)N1CCOCC1 | – | -15.9
38 | O=C(O)CCn1cc(C=C2C(=O)NC(=S)NC2=O)c(-c2cccc(Br)c2)n1 | 4.74 µM (active) | –
39 | O=C(NC(=S)N1C[C@H]2C[C@H](C1)c1cccc(=O)n1C2)c1ccc(F)cc1 | – | -8.97
40 | Cc1cc(=O)oc2c(C)c(OCC(=O)N3CCN(Cc4ccc5c(c4)OCO5)CC3)ccc12 | – | -7.37
41 | COC(=O)C1=C(c2cc3ccccc3o2)C[C@@H]2CC[C@H]1N2C(=O)NC1CCCCC1 | – | 0.442
42 | COc1ccccc1C1=NCc2nnc(CSC)n2-c2ccc(Cl)cc21 | – | 2.66
43 | COc1ccc(-c2nc(CS(=O)CC(=O)N3CCC4(CC3)OCCO4)c(C)o2)cc1 (stereo not drawn) | – | -28
